This is a sample that favours compounds with a hit; in the whole collection about 21% have one here.
Pf growth 48h = inhibits P. falciparum growth in the first generation, 48 h. P. falciparum luciferase growth in erythrocytes, 48 h. Potency, µM (doses to about 28.7 µM), hits mostly inhibitors. 5.9% of 310,000 active. AID 504832
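Read-out is firefly luciferase luminescence from an integrated reporter in P. falciparum, so falling signal marks reduced parasite growth. Infected erythrocytes were at 2% hematocrit and 0.1% parasitemia (final) in Albumax-supplemented RPMI 1640.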
NS1 function inh = influenza NS1 inhibition; Potency, µM (top dose mostly 46.1 µM); 0.4% of 270,000 active; AID 2326; calls by dose curve; note: actives are rising curves; nearly all actives have a fitted effect of over 50% in size
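S. cerevisiae expressing influenza A NS1, grown in glucose, washed, then diluted 1:100 into pH 6.0 -URA galactose medium with 23 nl compound. Growth recovery read as OD600; NS1-free strain serves as control.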
Giardia FBPA inh = Giardia lamblia aldolase inhibition. A8B2U2. purified Giardia FBPA. Potency, µM (titrated, usually from 59.6 µM), hits mostly inhibitors. 0.71% of 290,000 active. AID 2451; note: nearly all actives have a fitted effect of over 55% in size
Target sequence (A8B2U2 whole entry, looked up): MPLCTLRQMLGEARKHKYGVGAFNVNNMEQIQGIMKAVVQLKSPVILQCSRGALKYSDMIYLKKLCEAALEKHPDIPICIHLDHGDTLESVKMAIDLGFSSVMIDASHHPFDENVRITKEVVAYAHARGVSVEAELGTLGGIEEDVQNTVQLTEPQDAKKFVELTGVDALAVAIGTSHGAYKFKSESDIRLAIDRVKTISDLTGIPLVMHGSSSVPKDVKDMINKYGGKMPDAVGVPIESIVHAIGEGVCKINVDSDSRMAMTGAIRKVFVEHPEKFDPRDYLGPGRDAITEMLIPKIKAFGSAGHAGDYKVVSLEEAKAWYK
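40 nM FBPA preincubated 10 min at RT with compound (up to 57.5 uM final), then substrate plus GAPDH/TPI/NAD/arsenate coupling and diaphorase/resazurin added. Fluorescence read after 20 min at RT, 525/598 nm.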
Pf growth 96h = inhibits malaria parasite growth, 96 h; P. falciparum luciferase reporter growth, 96 h; Potency, µM (titrated, usually from 28.7 µM), hits mostly inhibitors; 6.9% of 320,000 active
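96 h incubation, 37 C, 5% CO2, of luciferase-reporter P. falciparum-infected RBCs (2% hematocrit, 0.05% parasitemia final) with test compounds; endpoint luminescence.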
Cycloheximide cs = counter-screen hit for Shiga toxin inhibitors, cycloheximide | 12% of 300,000 active | cell reporter, cycloheximide protein synthesis inhibition counterscreen | AID 2314 | max response, %; in the data active = max response mostly above about 13%, no sharp cut-off; inactive = mostly below about 14%; note: read at 38.3 µM for the half of the compounds with a filed dose
Shiga toxin inh = Shiga toxin inhibition; Vero cells, Shiga toxin protein synthesis inhibition reporter; inhibition, % at 38.7 µM; 9.2% of 290,000 active; in the data active = inhibition mostly above about 28%, no sharp cut-off; inactive = mostly below about 43%
Hits are given with their value; n = inactive; u = inconclusive; x = not tested or not shown. Unless noted, calls come from the whole dose curve; as a rule, active = well fitted curve in the direction sought with a large enough effect; inconclusive = small, poorly fitted or top-dose-only effect, or another doubt; inactive = no such curve, though single readings can be large; an effect the other way counts as inactive or inconclusive.

SMILES | Pf growth 48h | NS1 function inh | Giardia FBPA inh | Pf growth 96h | Cycloheximide cs | Shiga toxin inh
CS(=O)(=O)N(CC(=O)Nc1ccc2c(c1)OCO2)Cc1ccc(Cl)cc1 | n | n | n | x | n | n
COc1cccc(CN2CC(C(=O)N3CCOCC3)CCC2=O)c1 (centres undefined) | n | n | n | n | 45.8 | 65.9
Nc1nc(-c2ccc(Cl)cc2)cc(C(F)(F)F)n1 | n | n | n | 7.38µM | n | n
Cn1cc([N+](=O)[O-])c(C(=O)NNC(=O)c2ccc([N+](=O)[O-])cc2)n1 | n | x | n | n | n | n
O=C(O)c1cc(NN=Nc2cccc([N+](=O)[O-])c2)cc([N+](=O)[O-])c1 | n | n | n | n | n | n
Cc1cccc(NS(=O)(=O)c2ccc(-n3cccn3)cc2)c1C | n | n | x | n | n | n
Cc1ccc(Cn2nnnc2CN2CCC(n3nnc4cc(C(F)(F)F)ccc43)CC2)cc1 | u | n | n | n | n | n
Cc1ccc(NCc2nnc(SCC(=O)Nc3ccccc3)n2CC2CCCO2)c(C)c1 (centres undefined) | n | n | n | x | 33 | n
Cc1nc(-c2ccccn2)sc1C(=O)Nc1ccc(Cl)c(Cl)c1 | n | n | n | n | 26 | 128
CC(=O)c1ccc(OCC(=O)OCC(=O)N(CC(C)C)c2c(N)n(Cc3ccccc3)c(=O)[nH]c2=O)cc1 | n | x | x | n | x | x
CC(C)NC(=O)c1cc(C(=O)c2cc(Cl)ccc2O)coc1=N | n | n | n | u | n | n
CSc1nnc(-c2cccc(C)c2)n1N | n | n | n | x | n | n
O=C(Cc1ccc2c(c1)OCCO2)Nc1cc(Cl)ccc1N1CCOCC1 | 11.7µM | x | x | u | x | x
Cc1ccc(C(C)C)cc1OCCOCCN1CCCC1 | x | n | u | n | n | n
CCN1C(=O)c2ccc(C(=O)Nc3ccc4c(c3)OCO4)cc2C1=O | n | n | n | n | 23 | 62
CCOc1ccc(-c2[nH]ncc2Oc2ccccc2OCC)c(O)c1 | 5.86µM | n | n | u | n | n
O=C(c1cccc(N2C(=O)C3CC=CCC3C2=O)c1)N1CCN(c2ccccc2)CC1 (centres undefined) | 12µM | n | n | u | n | n
O=C(NN1C(=O)C2C3C=CC(C3)C2C1=O)c1ccccc1 (centres undefined) | n | n | n | n | n | n
CC(=O)c1cnc2nc(SCc3ccccc3C)nn2c1C | n | n | n | n | 18 | n
C/C(CCc1ccccc1)=N\NC(=S)NCCc1ccccc1 | u | n | n | u | n | n
CC(=O)N/C(=C/c1ccc2c(c1)OCO2)C(=O)Nc1ccccc1 | n | n | n | u | 26.6 | 80.0
Cc1cc(C)cc(NC(=S)/N=C(\N)Nc2nc(C)c3ccccc3n2)c1 | u | n | n | 13µM | n | n
NS(=O)(=O)c1ccc(CCNCC(=O)N2CCC(Cc3ccccc3)CC2)cc1 | n | n | u | n | n | n
COCCNC(=O)c1ccccc1NC(=O)Nc1ccccc1 | n | n | n | 7.4µM | n | n
CCOc1ccc(-n2c(-c3ccc(Br)cc3)c[n+]3c2CCCCC3)cc1 | 5.22µM | x | n | u | n | n
SMILES | Pf growth 48h | NS1 function inh | Giardia FBPA inh | Pf growth 96h | Cycloheximide cs | Shiga toxin inh
COC(=O)CNC(=S)NC(=O)c1ccc(C(C)(C)C)cc1 | n | n | n | u | 32 | 78
O=c1n(-c2ccc(Br)cc2)cnn1-c1ncccc1[N+](=O)[O-] | n | n | n | n | 31 | 91
CSc1nc(N)c2c3c(sc2n1)COC(C(C)C)C3 (centres undefined) | x | n | n | 5.2µM | n | n
Cc1ccc(/C=N/NC(=O)c2cc(-c3ccccc3)nc3ccccc23)o1 | n | n | x | n | n | n
O=C(/C=C/c1ccccc1)c1ccc2c3c(cccc13)CC2 | n | n | n | u | 30 | 74
O=C(Nc1ccccn1)c1ccc(=O)[nH]n1 | n | n | n | x | n | n
COc1ccccc1NC(=O)Nc1nc2ccc(S(N)(=O)=O)cc2s1 | n | n | n | n | 67.0 | 89.1
CN(C)CC(C)(C)CNC(=O)C1CCN(CCCc2ccccc2)CC1 | u | n | u | u | n | n
CC1=NN(c2nc(-c3ccc(C)cc3)cs2)C(=O)C1N=Nc1ccc2ccccc2c1 (centres undefined) | n | n | n | u | 17.8 | n
CCOC(=O)c1sc(-c2ccccn2)nc1C | n | x | n | n | 45 | 112
CS(=O)(=O)Nc1ccc(C(=O)Nc2ccc3ccccc3c2)cc1 | n | n | n | n | 35 | x
COc1ccc(S(=O)(=O)N2c3cc(Cl)ccc3Oc3nc4ccccc4nc32)cc1 | n | n | n | n | n | 50
O=C(Nc1ccc2c(c1)OCCO2)c1ccc(Br)o1 | n | n | n | n | 42 | 91
Cc1cc(Cl)c(S(=O)(=O)NCC2CCCO2)cc1OCC(=O)NC1CCCCC1 (centres undefined) | x | n | n | 5.9µM | n | n
Cc1ccc(/C=[N+](\[O-])c2ccc(N(C)C)cc2)c2nsnc12 | n | x | u | n | 33.6 | 84.9
O=Cc1cc(-c2ccccc2)[nH]c1-c1ccccc1 | n | n | n | n | 24 | x
Cc1ccc(C(C)C)c(OCC(=O)N/N=C/c2cccn2C)c1 | u | n | n | n | n | n
CN(C)c1ccc(NC(=O)/C=C/c2ccccc2Cl)cc1 | u | n | n | u | 32 | 80
Cc1cccc(Nc2ccc(NCc3ccccc3)nn2)c1 | n | x | n | u | 31 | 87
COc1ccc(-n2nnnc2SC(C)C(=O)NC2CCCC2)cc1 (centres undefined) | n | x | x | n | x | x
O=C(NC1CCCCC1)C(c1cccnc1)N(C(=O)c1csnn1)c1ccc(F)cc1 (centres undefined) | n | n | n | u | n | n
CCOC(=O)CC(=O)CSc1nc(CC)c(C)cc1C#N | n | n | n | u | n | n
CCOc1cc(/C=C(\C#N)C(=O)Nc2cccc(C(=O)O)c2)ccc1OCc1ccccc1Cl | n | n | n | n | n | n
Cc1ccccc1CN(C)C(=O)COC(=O)CSc1ccc([N+](=O)[O-])cc1 | u | x | x | n | x | x
NC(=O)c1ccc(NC(=O)COC(=O)c2ccc(Br)o2)cc1 | n | x | x | n | x | x
SMILES | Pf growth 48h | NS1 function inh | Giardia FBPA inh | Pf growth 96h | Cycloheximide cs | Shiga toxin inh
COc1cccc(CN(C)C(=O)CCc2nnc(-c3ccsc3)o2)c1 | 10µM | n | u | u | n | n
CC(C)N(C(=O)CSc1nnnn1-c1ccc2c(c1)OCO2)C(C)C | n | n | n | u | n | n
O=C(O)CCCC(=O)Nc1ccccc1SCCS(=O)(=O)c1ccc(Cl)cc1 | n | n | n | n | n | n
CCCn1c(SCC(=O)c2[nH]c(C)c(C(C)=O)c2C)n[nH]c1=O | n | n | n | n | n | n
CN1C(C(=O)Nc2ccc(OC(F)(F)F)cc2)=CC(c2ccc3c(c2)OCO3)=NS1(=O)=O | n | n | x | u | n | n
COc1cc(CNc2nc3c(C)cc(C)cc3s2)ccc1O | x | n | n | n | 24.9 | 47.8
